# Bioassay records from PubChem.
# A selection: hits, their analogues and other compounds. The true share with any hit is near 7.5%.
# NPC1 promoter act = activates the NPC1 promoter. 320,000 compounds, 2.4% hits. Huh7 NPC1 promoter luciferase reporter, 24 h. AID 485313. Potency, µM (doses to about 9.22 µM), for inactives: top-dose activation, hits mostly activators; also: % of control where 0% means no effect; nearly all actives have a fitted effect of over 60% in size
#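 Compounds in DMSO were transferred onto Huh7 NPC1-luciferase reporter cells pre-incubated 2 h; after 24 h at 37 °C, Amplite reagent was dispensed and luminescence recorded 10 min later.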
# Rab9 promoter act = Rab9 promoter activation. Huh7 Rab9 promoter-luciferase reporter, luminescence, 24 h. 320,000 compounds, 2.8% hits. AID 485297. Potency, µM (doses to about 9.22 µM), for inactives: at the top dose activation, negative = inhibition, usual class: activators; also: % of control where 0% means no effect; nearly all actives have a fitted effect of over 60% in size
#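 Huh7 reporter line, Rab9 promoter upstream of luciferase. Compound exposure 24 h at 37 °C in reduced-serum medium with 10% FBS. Read-out: luminescence.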
# ELG1 genotox = genotoxicity induction in ELG1-luciferase HEK293T cells; Potency, µM (series often up to 46 µM), inactives show top-dose activity change, positive = activation, usual class: activators; HEK293T ELG1-luciferase reporter, luminescence, 16 h; 330,000 compounds, 1.3% hits; also: % of control where 0% means no effect; nearly all actives have a fitted effect of over 60% in size
#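 HEK293T cells expressing luciferase-tagged ELG1 were exposed to compound or DMSO vehicle for 16 hr at 37 °C and 5% CO2. Luciferase activity was then measured with ONE-Glo after 30 min at room temperature.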
# Luc counter = Kinase-Glo luciferase inhibition (counter-screen) | Potency, µM (series often up to 38.3 µM), for inactives: top-dose activity change, negative = inhibition, actives largely listed as inhibitors | 200,000 compounds, 0.28% hits | AID 1379 | Kinase-Glo luciferase, ATP luminescence, 8 min | Q27757; also: % is scaled to controls: 0 for no effect and ±100 for the full control effect; nearly all actives have a fitted effect of over 60% in size
#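 Recombinant Kinase-Glo luciferase, 10 uM ATP (linear range), luciferin; imidazole pH 7.2 / KCl / MgCl2 / Tween / BSA buffer; 8 min RT; luminescence.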
# SMN2 splice up = increases expression of the SMN2 splice variant; HEK293 SMN2-luciferase splicing reporter, luminescence, 30-36 h; Potency, µM (titrated, usually from 46.1 µM), inactives show at the top dose activity change, positive = activation, most hits filed as activators; 210,000 compounds, 2.8% hits; AID 1458; also: % of control where 0% means no effect; nearly all actives have a fitted effect of over 55% in size
#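 qHTS luciferase splicing reporter: luminescence rises when SMN2 exon 7 is included in transfected HEK293 cells. Compound exposure lasted 30-36 h at 37C, with 4.5 mM final sodium butyrate as control, followed by a ONE-Glo read.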
# FLuc modulator = inhibits or activates purified firefly luciferase, miR-21 counter-screen. P08659. purified FLuc, Km substrates, luminescence inhibition. Potency, µM (doses to about 57.5 µM), for inactives: top-dose activity change, negative = inhibition, most hits filed as inhibitors. 360,000 compounds, 6.9% hits. AID 588342;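 also: plate controls were vehicle for no effect and reference inhibitor for full effect; nearly all actives have a fitted effect of over 55% in size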
# Target sequence (P08659 whole entry, looked up): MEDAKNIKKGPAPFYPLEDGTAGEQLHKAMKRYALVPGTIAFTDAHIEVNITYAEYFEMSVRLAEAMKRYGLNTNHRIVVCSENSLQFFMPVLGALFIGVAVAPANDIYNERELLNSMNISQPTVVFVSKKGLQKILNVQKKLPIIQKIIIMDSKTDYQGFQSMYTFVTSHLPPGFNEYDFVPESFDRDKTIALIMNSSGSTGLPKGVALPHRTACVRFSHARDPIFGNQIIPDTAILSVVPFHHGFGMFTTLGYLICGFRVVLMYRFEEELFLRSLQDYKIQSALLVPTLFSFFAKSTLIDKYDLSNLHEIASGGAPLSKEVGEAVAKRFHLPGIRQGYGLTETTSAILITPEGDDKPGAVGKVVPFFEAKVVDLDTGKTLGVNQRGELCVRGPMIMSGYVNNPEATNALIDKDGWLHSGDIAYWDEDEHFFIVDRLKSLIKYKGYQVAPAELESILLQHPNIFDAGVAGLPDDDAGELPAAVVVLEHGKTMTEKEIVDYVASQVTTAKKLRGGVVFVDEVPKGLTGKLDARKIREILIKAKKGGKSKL
#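 Purified P. pyralis luciferase, 10 nM final, with Km-level 10 uM D-luciferin and 10 uM ATP in 50 mM Tris acetate pH 7.5, 10 mM Mg acetate, 0.01% Tween-20, 0.05% BSA; 6-point qHTS titration about 60 µM downward; luminescence read.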
# An asterisk follows results filed as active; ? = inconclusive; . = no result given. Calls follow the shape of the dose curve; as a rule, active = well fitted curve in the direction sought with a large enough effect; inconclusive = small, poorly fitted or top-dose-only effect, or another doubt; inactive = no such curve, though single readings can be large; an effect the other way counts as inactive or inconclusive. Potency is read from the fitted curve at half-maximal effect.
SMILES,NPC1 promoter act,Rab9 promoter act,ELG1 genotox,Luc counter,SMN2 splice up,FLuc modulator
COc1cc(C(C)=O)ccc1OCC(=O)OCC(=O)c1cc(C)n(CC2CCCO2)c1C (stereo not drawn),0%,-5%,2%,.,.,?
CC(C)c1ccc(/C=C/C(=O)Nc2nncs2)cc1,0.89µM*,0.5µM*,?,-2%,18µM*,0.76µM*
Nc1ccccc1C(=O)NNc1c2ccccc2nc2ccccc12,3%,-7%,5%,.,.,19µM*
O=C(NC(=S)Nc1ccc(CN2CCCCC2)cc1)c1cc2ccccc2o1,3.2µM*,-1%,2%,.,.,-3%
CNC(=O)c1ccsc1NC(=O)c1ccc2c(c1)CCCC2,-3%,12%,17%,-15%,11µM*,0.95µM*
CC1CCc2sc(C(=O)NCC(C)(C)N3CCOCC3)cc2C1 (stereo not drawn),-3%,1%,0%,.,.,-8%
O=C(CSc1nc2c(c(=O)[nH]1)CCCC2)Nc1ccc(Br)cc1,.,.,.,.,.,-1%
O=C1c2ccccc2C(=O)c2c(O)ccc(O)c21,.,.,.,1%,-3%,.
C=CCn1c(=O)c(C(=O)Nc2ccccc2O)c(O)c2ccccc21,2%,7%,1%,-5%,3%,?
CC(C)(C)NC(=O)Nc1ccc(Br)cc1,?,2.5µM*,?,.,.,15µM*
O=[N+]([O-])c1ccc2oc(C3CCCCC3)nc2c1,15%,?,?,1%,.,17µM*
COc1ccc(NC(=O)Cn2c(=O)n(Cc3ccccc3OC)c(=O)c3cccnc32)cc1Cl,.,.,.,.,-3%,?
COc1cccc(/C=N/NC(=O)C(C)Cn2cnc3ccccc32)c1 (stereo not drawn),-3%,-5%,-7%,.,.,15µM*
CN1c2ccccc2C(O)=C(C(=S)Nc2ccccc2)S1(=O)=O,-1%,-7%,-12%,5%,-16%,?
Cc1cn2c(=O)cc(COC(=O)c3ccc(NC(=O)c4ccc(F)cc4)cc3)nc2s1,.,.,.,.,.,1%
CC(NC(=O)CNC(=O)c1ccccc1F)c1ccc(-n2ccnc2)cc1 (stereo not drawn),1%,-4%,1%,.,.,5%
Cc1csc2nc(COc3ccccc3NC(=O)c3ccco3)cc(=O)n12,.,.,.,.,-11%,2%
O=C(O)/C=C\C(=O)Nc1ccc(N2CCN(c3ccc(Cl)cc3)CC2)cc1,-7%,-14%,-1%,-3%,.,15µM*
Cc1ccc(O)c(NC(=O)c2ccco2)c1,?,18%,11%,-24%,16µM*,6µM*
Cn1nc(C(F)(F)F)c(-c2ccc(Br)cc2)c1NC(=O)Nc1ccc(F)cc1F,-7%,-1%,-12%,.,.,4%
COc1cc(C(=O)NS(=O)(=O)c2ccccc2C)ccc1Cc1cn(C)c2ccc(NC(=O)OC3CCCC3)cc12,6%,0%,.,.,.,11µM*
COc1ccc(C2=CC(=O)C[C@H](c3ccc(F)cc3)C2)c(OC)c1,3%,-3%,-2%,.,.,0%
COc1ccc(-c2nc3ccccc3s2)cc1O,?,5%,0.65µM*,-30%,-46%,0.15µM*
Cc1[nH]c(C)c2c(=O)n(-c3ccccc3)ncc12,18%,?,21µM*,-3%,0%,?
Brc1ccc(OCCCOc2cccc3cccnc23)cc1,1%,1%,7%,.,.,?
Cc1nc(-c2ccc(NC(=O)/C=C\C(=O)O)cc2)cs1,0%,1%,11%,-2%,14%,9.5µM*
COc1cc(OC)cc(C(=O)NCCOc2ccccc2)c1,1.6µM*,1µM*,12µM*,-1%,26%,?
O=C(Nc1cccn2ncnc12)c1ccc(Cl)cc1,24%,18%,-5%,.,.,-14%
COc1ccc(C2=NC(C)(C)N(CC(=O)Nc3cccc(C)c3)C2=O)cc1,.,.,.,.,-19%,-4%
Cc1ccc2c(Cl)c(C(=O)Nc3cc(C)on3)sc2c1,2.8µM*,2.2µM*,8.2µM*,-2%,?,?
